As usually defined, the residual activity is the signal under treatment as a percentage of the control signal.

For assay [1], the target named is T1, Serine/threonine-protein kinase 17A (Homo sapiens) (UniProt Q9UEE5).
T1 sequence (whole entry): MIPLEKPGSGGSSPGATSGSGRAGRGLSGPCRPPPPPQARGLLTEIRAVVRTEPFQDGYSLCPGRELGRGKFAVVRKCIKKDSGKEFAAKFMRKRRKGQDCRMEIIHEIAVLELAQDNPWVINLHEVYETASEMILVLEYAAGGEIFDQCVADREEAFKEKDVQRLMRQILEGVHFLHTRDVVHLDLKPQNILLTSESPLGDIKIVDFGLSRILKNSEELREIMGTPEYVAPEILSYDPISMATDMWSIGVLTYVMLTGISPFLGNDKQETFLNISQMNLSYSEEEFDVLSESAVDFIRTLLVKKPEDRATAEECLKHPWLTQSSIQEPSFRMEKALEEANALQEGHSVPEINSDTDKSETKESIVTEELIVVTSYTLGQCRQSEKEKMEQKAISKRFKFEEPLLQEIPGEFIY
Conditions: at 10 µM.

The target of assay [2] is T2, Dual specificity tyrosine-phosphorylation-regulated kinase 2 (Homo sapiens) (UniProt Q92630).
T2 sequence (whole entry): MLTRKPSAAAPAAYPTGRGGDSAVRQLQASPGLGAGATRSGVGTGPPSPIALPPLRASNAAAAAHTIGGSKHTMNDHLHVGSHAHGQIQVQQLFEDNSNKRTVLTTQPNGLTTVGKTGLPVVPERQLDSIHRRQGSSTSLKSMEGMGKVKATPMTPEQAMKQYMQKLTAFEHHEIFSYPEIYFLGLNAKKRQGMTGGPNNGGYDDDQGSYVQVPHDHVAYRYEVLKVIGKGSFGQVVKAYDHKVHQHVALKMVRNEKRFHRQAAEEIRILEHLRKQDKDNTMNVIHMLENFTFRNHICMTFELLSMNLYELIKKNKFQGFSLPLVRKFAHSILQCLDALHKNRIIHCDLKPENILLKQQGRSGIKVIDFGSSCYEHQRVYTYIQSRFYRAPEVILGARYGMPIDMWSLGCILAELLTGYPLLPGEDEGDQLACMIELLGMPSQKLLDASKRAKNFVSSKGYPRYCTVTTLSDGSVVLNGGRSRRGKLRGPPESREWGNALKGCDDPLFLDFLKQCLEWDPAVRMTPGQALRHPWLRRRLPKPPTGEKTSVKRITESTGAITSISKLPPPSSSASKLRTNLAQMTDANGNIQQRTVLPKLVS
Conditions: at 1 µM.

Assay [3] concerns the target T2, Dual specificity tyrosine-phosphorylation-regulated kinase 2 (Homo sapiens). To be noted: at 10 µM.
Assay [4] has as its target T3, Ephrin type-A receptor 1 (Homo sapiens) (UniProt P21709).
T3 sequence (whole entry): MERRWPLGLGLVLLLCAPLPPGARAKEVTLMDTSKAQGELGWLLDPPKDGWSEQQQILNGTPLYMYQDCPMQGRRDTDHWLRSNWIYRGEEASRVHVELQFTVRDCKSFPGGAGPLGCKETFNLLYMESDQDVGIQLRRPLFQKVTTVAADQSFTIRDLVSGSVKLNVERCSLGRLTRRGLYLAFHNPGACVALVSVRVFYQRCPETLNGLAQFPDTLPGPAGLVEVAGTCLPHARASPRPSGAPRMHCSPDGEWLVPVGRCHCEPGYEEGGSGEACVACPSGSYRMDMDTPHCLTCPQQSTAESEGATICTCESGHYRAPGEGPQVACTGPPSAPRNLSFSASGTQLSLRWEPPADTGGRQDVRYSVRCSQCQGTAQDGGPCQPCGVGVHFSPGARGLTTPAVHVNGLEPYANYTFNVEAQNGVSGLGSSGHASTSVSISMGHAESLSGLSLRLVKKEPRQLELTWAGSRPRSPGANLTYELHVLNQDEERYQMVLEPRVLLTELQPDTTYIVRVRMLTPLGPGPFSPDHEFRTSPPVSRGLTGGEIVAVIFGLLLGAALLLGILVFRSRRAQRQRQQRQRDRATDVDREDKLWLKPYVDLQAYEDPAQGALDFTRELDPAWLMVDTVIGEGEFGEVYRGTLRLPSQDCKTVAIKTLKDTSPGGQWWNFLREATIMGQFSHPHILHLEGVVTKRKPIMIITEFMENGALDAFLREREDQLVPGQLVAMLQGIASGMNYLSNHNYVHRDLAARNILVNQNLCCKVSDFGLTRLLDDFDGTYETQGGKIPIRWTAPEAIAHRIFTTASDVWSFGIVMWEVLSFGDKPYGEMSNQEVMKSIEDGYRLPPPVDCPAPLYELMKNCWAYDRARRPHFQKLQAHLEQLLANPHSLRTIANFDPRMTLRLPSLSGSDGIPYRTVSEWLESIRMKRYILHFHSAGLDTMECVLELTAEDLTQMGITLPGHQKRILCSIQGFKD
To be noted: at 1 µM.

The target of assay [5] is T3, Ephrin type-A receptor 1 (Homo sapiens). To be noted: at 10 µM.
Assay [6] addresses Ephrin type-A receptor 2 (Homo sapiens) (UniProt P29317). Conditions: at 1 µM.
The target is the same in assay [7]. Conditions: at 10 µM.
In assay [8] the target is T4, Ephrin type-A receptor 3 (Homo sapiens) (UniProt P29320).
T4 sequence (whole entry): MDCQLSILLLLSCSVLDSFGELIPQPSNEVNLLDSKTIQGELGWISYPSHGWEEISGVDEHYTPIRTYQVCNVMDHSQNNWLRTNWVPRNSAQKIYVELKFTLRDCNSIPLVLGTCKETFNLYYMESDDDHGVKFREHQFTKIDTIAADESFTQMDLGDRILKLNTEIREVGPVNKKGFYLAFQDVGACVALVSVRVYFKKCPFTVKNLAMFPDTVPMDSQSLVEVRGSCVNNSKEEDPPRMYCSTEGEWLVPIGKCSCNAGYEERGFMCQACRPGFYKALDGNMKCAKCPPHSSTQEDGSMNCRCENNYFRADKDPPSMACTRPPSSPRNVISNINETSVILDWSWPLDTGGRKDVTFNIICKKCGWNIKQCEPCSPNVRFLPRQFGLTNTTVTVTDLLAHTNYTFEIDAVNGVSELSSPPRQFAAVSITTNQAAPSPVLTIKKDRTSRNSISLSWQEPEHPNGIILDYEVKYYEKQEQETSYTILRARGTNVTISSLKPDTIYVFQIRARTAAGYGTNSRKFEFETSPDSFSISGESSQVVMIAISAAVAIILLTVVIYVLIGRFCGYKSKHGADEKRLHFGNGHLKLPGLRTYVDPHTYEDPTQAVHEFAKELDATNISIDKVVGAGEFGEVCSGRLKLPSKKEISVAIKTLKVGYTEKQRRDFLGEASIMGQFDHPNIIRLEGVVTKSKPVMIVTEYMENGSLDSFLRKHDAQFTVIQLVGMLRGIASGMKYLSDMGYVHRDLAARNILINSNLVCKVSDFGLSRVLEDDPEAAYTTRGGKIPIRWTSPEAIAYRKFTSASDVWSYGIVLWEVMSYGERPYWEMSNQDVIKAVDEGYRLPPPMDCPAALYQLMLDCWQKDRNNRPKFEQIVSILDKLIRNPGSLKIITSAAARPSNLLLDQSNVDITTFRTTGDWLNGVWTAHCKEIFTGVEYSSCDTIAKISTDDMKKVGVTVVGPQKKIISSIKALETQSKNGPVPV
To be noted: at 1 µM.

Assay [9] concerns the target T4, Ephrin type-A receptor 3 (Homo sapiens). Conditions: at 10 µM.
Assay [10] has as its target Ephrin type-A receptor 4 (Homo sapiens) (UniProt P54764). To be noted: at 1 µM.
Assay [11] shares this target. Conditions: at 10 µM.
The target of assay [12] is Ephrin type-A receptor 5 (Homo sapiens) (UniProt P54756). To be noted: at 1 µM.
Ephrin type-A receptor 5 (Homo sapiens), sequence (P54756 whole entry): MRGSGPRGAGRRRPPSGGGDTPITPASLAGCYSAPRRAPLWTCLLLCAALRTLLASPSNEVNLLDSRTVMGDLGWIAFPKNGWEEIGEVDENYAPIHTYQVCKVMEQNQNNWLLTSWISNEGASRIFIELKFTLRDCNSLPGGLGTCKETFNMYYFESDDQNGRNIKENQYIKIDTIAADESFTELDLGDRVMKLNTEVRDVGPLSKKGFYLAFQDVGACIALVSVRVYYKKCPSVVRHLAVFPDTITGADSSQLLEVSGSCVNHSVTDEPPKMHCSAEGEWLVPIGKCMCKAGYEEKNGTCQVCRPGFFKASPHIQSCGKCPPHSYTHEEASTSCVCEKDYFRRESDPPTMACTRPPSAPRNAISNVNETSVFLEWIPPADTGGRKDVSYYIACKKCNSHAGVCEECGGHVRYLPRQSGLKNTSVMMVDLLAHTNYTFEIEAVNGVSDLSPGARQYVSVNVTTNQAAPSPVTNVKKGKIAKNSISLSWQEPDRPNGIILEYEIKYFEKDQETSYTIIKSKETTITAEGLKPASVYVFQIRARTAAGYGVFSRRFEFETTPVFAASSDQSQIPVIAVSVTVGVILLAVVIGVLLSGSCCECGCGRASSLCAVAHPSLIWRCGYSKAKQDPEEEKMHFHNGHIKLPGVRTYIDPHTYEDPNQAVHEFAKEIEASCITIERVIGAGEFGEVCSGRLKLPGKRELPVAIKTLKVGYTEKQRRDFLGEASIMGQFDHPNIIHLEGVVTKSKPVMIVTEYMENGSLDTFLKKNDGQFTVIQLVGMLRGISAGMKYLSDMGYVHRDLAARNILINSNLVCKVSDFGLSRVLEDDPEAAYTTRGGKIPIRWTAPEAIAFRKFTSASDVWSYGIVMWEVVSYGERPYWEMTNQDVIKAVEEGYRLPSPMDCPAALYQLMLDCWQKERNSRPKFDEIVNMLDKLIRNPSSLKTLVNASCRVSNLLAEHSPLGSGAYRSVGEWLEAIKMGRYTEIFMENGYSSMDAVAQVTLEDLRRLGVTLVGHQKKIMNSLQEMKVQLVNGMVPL
The target is the same in assay [13]. To be noted: at 10 µM.
In assay [14] the target is Ephrin type-A receptor 7 (Homo sapiens) (UniProt Q15375). To be noted: at 1 µM.
Ephrin type-A receptor 7 (Homo sapiens), sequence (Q15375 28-998 limits assumed): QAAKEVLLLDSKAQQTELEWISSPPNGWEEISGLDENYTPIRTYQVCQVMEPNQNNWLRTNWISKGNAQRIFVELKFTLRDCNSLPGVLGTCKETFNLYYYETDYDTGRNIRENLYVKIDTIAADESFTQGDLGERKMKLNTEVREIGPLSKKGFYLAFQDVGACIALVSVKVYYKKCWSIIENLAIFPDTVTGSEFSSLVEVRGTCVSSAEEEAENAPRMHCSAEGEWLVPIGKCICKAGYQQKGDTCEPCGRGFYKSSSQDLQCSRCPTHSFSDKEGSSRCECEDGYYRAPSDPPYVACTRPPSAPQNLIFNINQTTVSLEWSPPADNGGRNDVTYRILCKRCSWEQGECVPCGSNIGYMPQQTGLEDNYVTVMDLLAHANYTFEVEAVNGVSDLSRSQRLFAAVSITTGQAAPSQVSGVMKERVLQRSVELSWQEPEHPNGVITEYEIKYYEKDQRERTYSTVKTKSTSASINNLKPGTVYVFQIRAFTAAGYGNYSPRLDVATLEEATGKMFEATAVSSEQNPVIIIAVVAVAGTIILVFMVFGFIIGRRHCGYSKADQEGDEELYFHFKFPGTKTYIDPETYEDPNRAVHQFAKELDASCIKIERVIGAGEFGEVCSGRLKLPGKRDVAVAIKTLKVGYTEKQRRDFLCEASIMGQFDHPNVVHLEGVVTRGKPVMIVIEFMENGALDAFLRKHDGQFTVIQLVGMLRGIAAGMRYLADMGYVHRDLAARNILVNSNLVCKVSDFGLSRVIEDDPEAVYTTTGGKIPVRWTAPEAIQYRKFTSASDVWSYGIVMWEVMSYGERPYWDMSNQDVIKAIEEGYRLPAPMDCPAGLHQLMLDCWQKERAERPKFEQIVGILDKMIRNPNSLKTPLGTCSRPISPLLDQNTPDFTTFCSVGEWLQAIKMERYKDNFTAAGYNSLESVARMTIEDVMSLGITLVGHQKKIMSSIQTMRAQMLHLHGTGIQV
Assay [15] shares this target. Conditions: at 10 µM.
For assay [16], the target named is T5, Ephrin type-A receptor 8 (Homo sapiens) (UniProt P29322).
T5 sequence (whole entry): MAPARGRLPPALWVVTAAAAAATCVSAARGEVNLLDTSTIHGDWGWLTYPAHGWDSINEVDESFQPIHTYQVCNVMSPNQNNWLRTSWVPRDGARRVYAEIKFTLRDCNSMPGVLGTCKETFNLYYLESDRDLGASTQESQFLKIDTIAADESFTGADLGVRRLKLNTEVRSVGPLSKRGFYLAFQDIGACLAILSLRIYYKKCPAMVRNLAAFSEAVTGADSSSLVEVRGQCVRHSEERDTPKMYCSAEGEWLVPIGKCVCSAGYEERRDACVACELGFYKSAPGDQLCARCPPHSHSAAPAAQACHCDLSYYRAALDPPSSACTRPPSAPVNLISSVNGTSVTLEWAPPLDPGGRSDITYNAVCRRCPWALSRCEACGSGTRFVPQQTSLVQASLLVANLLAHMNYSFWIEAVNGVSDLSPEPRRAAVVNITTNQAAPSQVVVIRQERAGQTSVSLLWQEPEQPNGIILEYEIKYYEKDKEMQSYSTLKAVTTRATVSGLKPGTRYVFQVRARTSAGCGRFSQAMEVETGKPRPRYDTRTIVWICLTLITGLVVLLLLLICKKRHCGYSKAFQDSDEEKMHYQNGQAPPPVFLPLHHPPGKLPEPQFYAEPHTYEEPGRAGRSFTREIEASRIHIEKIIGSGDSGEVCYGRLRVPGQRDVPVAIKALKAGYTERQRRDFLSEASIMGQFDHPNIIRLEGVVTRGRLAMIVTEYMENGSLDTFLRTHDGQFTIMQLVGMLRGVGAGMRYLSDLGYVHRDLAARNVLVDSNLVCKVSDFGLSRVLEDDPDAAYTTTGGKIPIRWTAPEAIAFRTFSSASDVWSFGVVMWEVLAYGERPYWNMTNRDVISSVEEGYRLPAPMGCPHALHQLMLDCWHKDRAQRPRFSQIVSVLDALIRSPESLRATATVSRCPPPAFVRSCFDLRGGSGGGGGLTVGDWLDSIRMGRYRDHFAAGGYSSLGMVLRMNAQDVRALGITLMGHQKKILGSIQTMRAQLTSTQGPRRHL
To be noted: at 1 µM.

For assay [17], the target named is T5, Ephrin type-A receptor 8 (Homo sapiens). To be noted: at 10 µM.
Assay [18] has as its target T6, Ephrin type-B receptor 1 (Homo sapiens) (UniProt P54762).
T6 sequence (whole entry): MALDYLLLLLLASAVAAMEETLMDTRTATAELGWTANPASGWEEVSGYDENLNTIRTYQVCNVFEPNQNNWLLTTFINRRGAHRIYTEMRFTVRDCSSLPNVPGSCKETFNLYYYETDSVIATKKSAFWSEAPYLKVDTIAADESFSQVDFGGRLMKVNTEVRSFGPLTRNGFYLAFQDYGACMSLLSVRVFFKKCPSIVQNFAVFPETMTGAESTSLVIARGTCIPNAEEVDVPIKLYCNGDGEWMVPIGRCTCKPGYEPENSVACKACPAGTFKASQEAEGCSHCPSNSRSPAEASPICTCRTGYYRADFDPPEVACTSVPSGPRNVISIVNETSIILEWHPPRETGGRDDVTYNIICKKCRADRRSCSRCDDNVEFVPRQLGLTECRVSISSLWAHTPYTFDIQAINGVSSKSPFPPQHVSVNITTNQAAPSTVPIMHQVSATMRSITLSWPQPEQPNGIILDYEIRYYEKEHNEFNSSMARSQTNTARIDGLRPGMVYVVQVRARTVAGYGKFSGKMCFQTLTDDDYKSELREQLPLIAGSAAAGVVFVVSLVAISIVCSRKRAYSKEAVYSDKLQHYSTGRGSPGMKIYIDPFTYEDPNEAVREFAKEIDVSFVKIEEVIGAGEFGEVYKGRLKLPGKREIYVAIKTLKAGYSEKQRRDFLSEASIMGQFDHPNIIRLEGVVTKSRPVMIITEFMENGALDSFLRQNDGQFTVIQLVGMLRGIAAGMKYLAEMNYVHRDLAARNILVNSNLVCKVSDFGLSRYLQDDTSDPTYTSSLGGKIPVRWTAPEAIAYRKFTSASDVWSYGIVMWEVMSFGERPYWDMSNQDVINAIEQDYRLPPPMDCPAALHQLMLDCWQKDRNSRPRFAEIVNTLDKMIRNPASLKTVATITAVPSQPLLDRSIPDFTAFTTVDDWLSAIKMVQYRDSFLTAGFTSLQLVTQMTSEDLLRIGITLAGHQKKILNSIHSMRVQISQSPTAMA
Conditions: at 1 µM.

Ephrin type-A receptor 2 (Homo sapiens), sequence (P29317 whole entry): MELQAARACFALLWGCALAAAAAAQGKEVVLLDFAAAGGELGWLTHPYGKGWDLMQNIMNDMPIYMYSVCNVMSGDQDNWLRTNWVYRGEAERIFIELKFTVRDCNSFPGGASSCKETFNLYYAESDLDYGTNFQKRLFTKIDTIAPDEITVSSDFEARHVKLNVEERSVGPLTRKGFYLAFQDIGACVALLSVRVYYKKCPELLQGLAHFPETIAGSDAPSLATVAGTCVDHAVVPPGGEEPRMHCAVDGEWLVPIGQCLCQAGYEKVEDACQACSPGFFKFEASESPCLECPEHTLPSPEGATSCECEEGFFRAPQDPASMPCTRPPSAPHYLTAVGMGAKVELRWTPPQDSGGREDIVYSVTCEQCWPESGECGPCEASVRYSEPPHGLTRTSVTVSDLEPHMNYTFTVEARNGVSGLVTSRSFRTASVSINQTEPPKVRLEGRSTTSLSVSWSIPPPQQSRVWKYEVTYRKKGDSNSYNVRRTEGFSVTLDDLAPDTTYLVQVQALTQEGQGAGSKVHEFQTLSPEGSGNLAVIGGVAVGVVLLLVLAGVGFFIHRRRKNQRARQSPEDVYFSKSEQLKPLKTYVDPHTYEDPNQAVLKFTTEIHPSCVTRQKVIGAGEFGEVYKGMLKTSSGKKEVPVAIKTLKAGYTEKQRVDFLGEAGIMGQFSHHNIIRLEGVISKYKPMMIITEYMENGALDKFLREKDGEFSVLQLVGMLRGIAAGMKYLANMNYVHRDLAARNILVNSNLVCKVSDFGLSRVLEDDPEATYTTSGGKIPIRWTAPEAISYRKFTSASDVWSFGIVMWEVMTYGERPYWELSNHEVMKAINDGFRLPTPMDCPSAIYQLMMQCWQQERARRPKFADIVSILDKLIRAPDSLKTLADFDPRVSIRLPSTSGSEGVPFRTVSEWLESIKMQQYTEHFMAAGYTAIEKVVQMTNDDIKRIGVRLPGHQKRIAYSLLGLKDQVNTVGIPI
Ephrin type-A receptor 4 (Homo sapiens), sequence (P54764 whole entry): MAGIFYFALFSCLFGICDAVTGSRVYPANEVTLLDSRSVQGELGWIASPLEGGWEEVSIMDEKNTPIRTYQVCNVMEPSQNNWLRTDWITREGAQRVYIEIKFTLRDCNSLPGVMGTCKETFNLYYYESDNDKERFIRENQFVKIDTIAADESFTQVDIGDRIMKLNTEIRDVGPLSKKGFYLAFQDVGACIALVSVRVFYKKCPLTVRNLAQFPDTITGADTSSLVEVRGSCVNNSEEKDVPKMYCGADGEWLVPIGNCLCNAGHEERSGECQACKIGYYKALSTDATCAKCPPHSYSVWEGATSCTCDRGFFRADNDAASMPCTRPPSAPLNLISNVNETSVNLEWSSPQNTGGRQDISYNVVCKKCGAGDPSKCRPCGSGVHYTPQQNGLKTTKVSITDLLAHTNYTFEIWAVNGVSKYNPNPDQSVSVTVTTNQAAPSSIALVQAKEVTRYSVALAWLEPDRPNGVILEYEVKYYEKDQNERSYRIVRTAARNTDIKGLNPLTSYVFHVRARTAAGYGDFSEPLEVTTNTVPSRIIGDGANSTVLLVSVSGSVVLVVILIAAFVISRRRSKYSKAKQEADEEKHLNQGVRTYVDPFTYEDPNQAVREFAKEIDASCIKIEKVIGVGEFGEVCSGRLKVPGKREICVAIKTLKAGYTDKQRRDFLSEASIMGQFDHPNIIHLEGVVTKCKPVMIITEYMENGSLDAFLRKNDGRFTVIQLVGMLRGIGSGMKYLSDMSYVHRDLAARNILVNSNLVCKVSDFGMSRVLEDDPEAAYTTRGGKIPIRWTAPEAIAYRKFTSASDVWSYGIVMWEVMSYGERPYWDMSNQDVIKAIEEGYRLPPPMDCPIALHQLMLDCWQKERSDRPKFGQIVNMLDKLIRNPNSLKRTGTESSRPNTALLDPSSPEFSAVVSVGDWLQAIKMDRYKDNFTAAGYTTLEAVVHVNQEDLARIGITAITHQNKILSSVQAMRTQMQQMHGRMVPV

As to `Cc1ccc(S(=O)(=O)/C=C/C#N)cc1`, the residual activity in assay [1] was 95%; in [2] it was 96%; in [3], 102%; in [4], 95%; in assay [5], 92%; in [6], 106%. Further, the residual activity is 108% in assay [7]; 103% in assay [8]; 105% in assay [9]; 106% in [10]; 110% in [11]; 107% in assay [12]. For the same compound, the residual activity was 101% in assay [13]; 94% in assay [14]; 96% in assay [15]; 94% in assay [16]; 102% in assay [17]; 93% in assay [18].
For `Ic1cccc(CSc2nnc(-c3ccncc3)o2)c1`, the residual activity in assay [1] was determined as 3%; in [2], 87%; in [3], 60%; in assay [4], 95%; in assay [5], 88%; in assay [6], 90%. The residual activity worked out at 91% in [7]; 96% in assay [8]; 83% in [9]; 104% in assay [10]; 103% in [11]; 106% in assay [12]. The residual activity was 99% in assay [13]; 88% in assay [14]; 81% in assay [15]; 89% in assay [16]; 87% in assay [17]; 95% in assay [18].

The values are drawn from ChEMBL document CHEMBL2218924, “A broad activity screen in support of a chemogenomic map for kinase signalling research and drug discovery” (Biochem J, 2013).
